For the test, the target named is T1, ZRANB2-F2 (Homo sapiens, UniProt O95218 O95218:65-95).
T1 chain: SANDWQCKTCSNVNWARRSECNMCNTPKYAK
Nature of the test: FP; about 4-fold to 8-fold stated in p392. To be noted: tags: GST fusion (FA); label: 5'-fluorescein; ssRNA. As to the method:
Fluorescence Anisotropy titrations e.g., as shown in FIGS. 1D-F, 8 and 35, were carried out using standard protocols. In brief, 5′-Fluorescein-labeled RNA oligonucleotides were quantified by A₂₆₀, correcting for fluorescein absorbance by using A₄₉₃. For single-site experiments, the sequence […] (SEQ ID NO: 28), or single base mutants thereof, was used. For double-site experiments, two AGGUAA sites were separated by different length sequences as indicated, and the total oligonucleotide lengths were kept constant by the symmetrical addition of adenines to each end. […] Protein was titrated into this starting solution and anisotropy values measured on a Cary Eclipse fluorescence spectrophotometer fitted with manual polarizer and long-pass filters set to 475 and 515 nm for excitation and emission, respectively. […] Association constants were determined by nonlinear least squares regression analysis using a 1:1 binding model.
To determine whether changing arginine-82 (R82) would affect the binding preference of ZRANB2-F2 from GGU to GAU, the point mutation R82Q in ZNF 2 of ZRANB2 was made and the ability of both the wild type (W) protein and the R82Q mutant to bind to AGGUAA and AGAUAA was assessed by fluorescence anisotropy binding assays as described previously in Example 1.
Consider AGAUAA, for which the binding signal is ~4 fold lower than AGGUAA.

The record behind these values is US20130022590, “Compositions Comprising Zinc Finger Domains and Uses Therefor” (published 2013).
